In all, about 140,000 compounds went through this assay and about 4,300 (3.1%) were called active. Roughly 21% stayed inconclusive and do not appear here. Only a selection was taken, and actives are over-represented in it overall. A number with no mark means an inactive call.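 Rule for the calls: active = readout at or below -70, meaning at least 70% loss of cells showing the perinucleolar compartment, a nuclear body marking cancer cells; inconclusive = readout between -30 and a set limit; inactive = the rest.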
test: High Content Assay for Compounds that inhibit the Assembly of the Perinucleolar Compartment; conditions: PC3M PTB-GFP, PNC prevalence imaging, 16 h; at 10 µM; stronger effect = lower value;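 note: plate controls were DMSO wells for no effect and camptothecin positive control wells for full effect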
Method in brief: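 PC3M cells stably expressing PTB-GFP, 750–1000 cells/well, treated 16 h at 37 °C with compound (23 nl of library stock), in duplicate. After paraformaldehyde fixation and Hoechst stain, imaged at 20x; PNC prevalence scored by image analysis.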

Structure (SMILES)	activity change (PNC), negative = inhibition
NC(=O)c1sc2nc3c(c(-c4ccccc4)c2c1N)CCC3	-100% (active)
Cc1ccccc1NC(=O)c1ccc(COc2ccc3c(C)cc(=O)oc3c2)cc1	90.9%
Cc1ccc(NC(=S)NCc2ccccc2Cl)c(C)c1	22.9%
c1ccc2[nH]c(NCCN3CCOCC3)nc2c1	-1.68%
CC(=O)Nc1ccc(C(=O)OCC(=O)Nc2ccc([N+](=O)[O-])cc2C(F)(F)F)cc1	-8.91%
N#Cc1ccsc1NC(=O)CN1CCCCC1	8.2%
O=C(c1ccccc1-c1ccccc1)N1CCOCC1	-12%
COc1ccc(C(CCNCc2ccccc2F)c2ccc(F)cc2)cc1 (stereo not drawn)	-83.9% (active)
O=C(CNCc1ccc(F)cc1)Nc1ccccc1-c1ccccc1	23.9%
O=C(/C=C/c1cccc([N+](=O)[O-])c1)NCCSCc1ccco1	-113% (active)
CCc1nnc(NC(=O)C2CCCN2S(=O)(=O)c2ccccc2)s1 (stereo not drawn)	0.753%
COc1cccc(NC(=O)CC(c2ccc(OC(C)C)cc2)c2ccccc2OC)c1 (stereo not drawn)	21%
Cc1ccc(C(C)(C)C)c(OCCCCN2CCCC2)c1	-12.5%
Cc1ccc(S(=O)(=O)/N=C(/Nc2ccccn2)c2ccc(Cl)cc2)cc1	-85% (active)
O=C(Nc1nncs1)c1cccc(S(=O)(=O)N2CCCCC2)c1	-22%
O=C(N/N=C/c1ccc(Br)o1)c1cncc(Br)c1	-10.5%
Cc1cc(C(=O)Nc2c(C)nn(Cc3ccccc3)c2C)on1	36%
COc1ccc(N2C(=O)C(O)C2c2ccc(C)cc2)cc1 (stereo not drawn)	-29.1%
CC(C)C(C)NC(=O)COc1ncnc2ccccc12 (stereo not drawn)	23%
C=CCNC(=O)c1ccccc1NC(=O)c1ccc(Cl)c(S(=O)(=O)Nc2cccc(C)c2C)c1	-8.83%
COc1ccc(-c2ccc(Nc3ccc(S(=O)(=O)N4CCCC4)cc3)nn2)cc1OC	7.04%
Cc1ccc(N=C2NC(=O)c3cccc([N+](=O)[O-])c32)cc1	43.8%

Structure (SMILES)	activity change (PNC), negative = inhibition
COc1ccc(S(=O)(=O)Nc2ccc(S(=O)(=O)N3CCCCC3)cc2)cc1OC	-88.7% (active)
COC(=O)c1ccc2c(c1)S(=O)(=O)NC(=NCCCN1CCOCC1)S2	-119% (active)
Cc1ccc(S(=O)(=O)NCc2csc(C)n2)c(C)c1	36.5%
COC(=O)c1c(C)[nH]c(C(=O)/C=C/c2ccc(Cl)cc2)c1C	0.424%
COc1ccccc1C(=O)N1CC2(C)CC1CC(C)(C)C2 (stereo not drawn)	-20.8%
CN(C)S(=O)(=O)c1cc(NC(=O)CN2C(=O)NC3(CCCc4ccccc43)C2=O)ccc1Cl (stereo not drawn)	71.5%
COc1ccc(/C(N)=N/OC(=O)Oc2ccccc2)cc1	13.5%
COc1ccc([C@H]2[C@H](C(C)=O)N3N=Cc4ccccc4C3C23C(=O)OC(C)(C)OC3=O)cc1 (stereo partly drawn)	11.5%
Cc1cc(Nc2ccccc2)nc(N)n1	-28.7%
CCCc1nc2c([nH]1)C(c1cccnc1)C(C#N)=C(N)O2 (stereo not drawn)	7.34%
N#Cc1ccccc1Sc1ccccc1C(=O)OCC(=O)NC1CCCCC1	33.1%
Cc1noc(C)c1C(=O)N1CCOCC1	0.83%
Cc1ccc(S(=O)(=O)NCC(=O)N2CCN(c3ccccn3)CC2)cc1	-10%
O=C(CCCN1C(=O)C2C3C=CC(C3)C2C1=O)N1CCN(c2ccccc2)CC1 (stereo not drawn)	-106% (active)
CCCCCNC(=O)c1cccnc1SCC(=O)Nc1ccccc1OC	-119% (active)
COc1ccc(S(=O)(=O)NC(C)C(=O)Nc2cccc([N+](=O)[O-])c2)cc1 (stereo not drawn)	-19.9%
CCCOc1ccc(NC(=O)CC2C(=O)N(C)C(=S)N2Cc2ccc3c(c2)OCO3)cc1 (stereo not drawn)	-134% (active)
Cc1nc(-c2ccc(NC(=O)c3cccs3)cc2)cs1	20.4%
NNC(=O)c1ccc(Cl)cc1Cl	5.71%
OCCCN1c2ccccc2Nc2nnc(-c3ccccc3)cc21	-15.1%
CCCNC(=O)c1ccccc1NC(=O)CSCc1ccc(OC)cc1	-26.5%

Source: PubChem BioAssay AID2417 (National Center for Advancing Translational Sciences (NCATS), 2010)
